# Experimental data taken from PubChem BioAssay (NCI).
# Values joined by “and” are separate entries in the source; they are usually repeats but may differ in a detail not shown here. Equal entries are not always repeated. This is part of a sample that, as a whole, favours compounds with a hit. Of some 83,000 tested, about 20% had one in any assay.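 96-well plates, one dose, 48 hours. Percent growth reported; active if below 10.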 Some structures have more than one record in an assay (separate samples or runs), and their calls can disagree. Active and inactive are the calls of the source.
# Columns and labels:
# Experiment in all cases: NCI-60 one-dose screen, 48 h (100 = growth as untreated, 0 = no growth, -100 = all killed)
# Conditions in all cases: 10 µM unless noted
# NCI-H23 lung = tested on: NCI-H23 lung
# NCI-H226 lung = tested on: NCI-H226 lung
# NCI-H322M lung = tested on: NCI-H322M lung
# HOP-62 NSCLC = tested on: HOP-62 NSCLC
# NCI-H460 lung = tested on: NCI-H460 lung
# HOP-92 NSCLC = tested on: HOP-92 NSCLC
# NCI-H522 lung = tested on: NCI-H522 lung
# A549/ATCC NSCLC = tested on: A549/ATCC NSCLC
# 786-0 renal = tested on: 786-0 renal
# COLO 205 colon = tested on: COLO 205 colon
Compound,growth (NCI-H23 lung),growth (NCI-H226 lung),growth (NCI-H322M lung),growth (HOP-62 NSCLC),growth (NCI-H460 lung),growth (HOP-92 NSCLC),growth (NCI-H522 lung),growth (A549/ATCC NSCLC),growth (786-0 renal),growth (COLO 205 colon)
Cc1ccc(S(=O)(=O)Nc2nc3ccccc3nc2Nc2ccc3nsnc3c2)cc1,48.7% (inactive) and 37.8% (inactive),72.9% (inactive) and 72.7% (inactive),58.5% (inactive) and 50.6% (inactive),48.5% (inactive) and 84.9% (inactive),32.1% (inactive) and 29.2% (inactive),6.25% (active),34.8% (inactive) and 23.3% (inactive),31% (inactive) and 38.4% (inactive),46.9% (inactive) and 45.1% (inactive),44.5% (inactive) and 76% (inactive)
CNC(=O)c1ccc(C)c(-n2c(C)cc(OCc3ccc(F)cc3F)c(Br)c2=O)c1,66% (inactive) and 74.1% (inactive),67.2% (inactive) and 64.6% (inactive),86.3% (inactive) and 92.8% (inactive),69.8% (inactive) and 89% (inactive),80.3% (inactive) and 97.2% (inactive),64.3% (inactive) and 90.9% (inactive),52.3% (inactive) and 47.1% (inactive),63.4% (inactive) and 63.2% (inactive),85.9% (inactive) and 84.2% (inactive),61% (inactive) and 91.8% (inactive)
CN1C(=O)C(N=Nc2ccc([N+](=O)[O-])cc2)SC1=S (stereo not given),64.1% (inactive) and 43.7% (inactive),80.9% (inactive) and 70.3% (inactive),62.2% (inactive) and 71.8% (inactive),41.1% (inactive) and 53.7% (inactive),37.7% (inactive) and 45.3% (inactive),61.2% (inactive) and 62.9% (inactive),52.9% (inactive) and 68.1% (inactive),71% (inactive) and 76.3% (inactive),70.2% (inactive) and 75.1% (inactive),67% (inactive) and 74.4% (inactive)
CCOC(=O)c1c(C)oc(C)c(C(=O)OCC)c1=O,91.8% (inactive) and 96% (inactive),95.9% (inactive) and 104% (inactive),99.7% (inactive) and 107% (inactive),99.9% (inactive) and 96.7% (inactive),108% (inactive) and 104% (inactive),98.3% (inactive) and 73.8% (inactive),109% (inactive) and 94.9% (inactive),104% (inactive) and 106% (inactive),98.8% (inactive) and 104% (inactive),117% (inactive)
OC(COc1cccc2ccccc12)CN1CCN(c2ccc(Cl)cc2)CC1 (stereo not given),84.6% (inactive) and 86.5% (inactive),92.4% (inactive) and 111% (inactive),90% (inactive) and 102% (inactive),96.5% (inactive) and 77.3% (inactive),49% (inactive) and 95% (inactive),75.1% (inactive) and 77% (inactive),109% (inactive) and 85.7% (inactive),71.9% (inactive) and 88.3% (inactive),80.9% (inactive) and 89.7% (inactive),121% (inactive)
Cn1c(SSc2ccc(-c3cccnc3)n2C)ccc1-c1cccnc1,99.8% (inactive) and 111% (inactive),108% (inactive) and 105% (inactive),106% (inactive) and 95.5% (inactive),117% (inactive) and 118% (inactive),101% (inactive) and 65.9% (inactive),79% (inactive) and 101% (inactive),62% (inactive) and 81.9% (inactive),103% (inactive),120% (inactive) and 112% (inactive),116% (inactive) and 102% (inactive)
S=C1SCN(Cc2ccccc2)CN1Cc1ccccc1,81.2% (inactive),88.8% (inactive),94.5% (inactive),100% (inactive),95.5% (inactive),37.3% (inactive),21.5% (inactive),93.7% (inactive),49.8% (inactive),78.1% (inactive)
O=C1c2ccccc2C(=O)N1/N=C/c1ccc2c(c1)OCO2,120% (inactive),101% (inactive),95.1% (inactive),104% (inactive),112% (inactive),74.4% (inactive),64.5% (inactive),87.7% (inactive),104% (inactive),99.5% (inactive)
CC1=CCC2CC1C2(C)C (stereo not given),80.7% (inactive) and 93.5% (inactive),101% (inactive) and 97.7% (inactive),92.4% (inactive) and 94.8% (inactive),82.8% (inactive) and 68.9% (inactive),106% (inactive) and 102% (inactive),75.5% (inactive) and 121% (inactive),92.9% (inactive) and 39.9% (inactive),94.3% (inactive) and 83.6% (inactive),101% (inactive) and 98.6% (inactive),89.2% (inactive) and 103% (inactive)
CCN(CC)CCOc1ccc(/C=N/Nc2nc3c([nH]2)c(=O)n(C)c(=O)n3C)cc1,89.8% (inactive) and 103% (inactive),102% (inactive) and 101% (inactive),109% (inactive) and 94.1% (inactive),103% (inactive) and 108% (inactive),109% (inactive) and 105% (inactive),94.6% (inactive),84.8% (inactive) and 93.3% (inactive),104% (inactive) and 110% (inactive),91.7% (inactive) and 107% (inactive),112% (inactive) and 111% (inactive)
OCCN1CCN(CCCN2c3ccccc3Sc3ccc(Cl)cc32)CC1,66.4% (inactive) and 80.2% (inactive),96% (inactive) and 110% (inactive),64.2% (inactive) and 77.5% (inactive),61.4% (inactive) and 93.4% (inactive),64.3% (inactive) and 85.1% (inactive),-2.25% (active),40.5% (inactive) and 57.5% (inactive),69.8% (inactive) and 93.3% (inactive),53.3% (inactive) and 71.3% (inactive),-70.1% (active) and 73.3% (inactive)
Cn1c(=O)c2[nH]c(CCCCCCCCc3nc4ccccc4[nH]3)nc2n(C)c1=O,47.4% (inactive) and 55.2% (inactive),58.1% (inactive) and 66.3% (inactive),87.3% (inactive) and 99.6% (inactive),57% (inactive) and 49.2% (inactive),68.4% (inactive) and 73.6% (inactive),60.4% (inactive),72.8% (inactive),67.4% (inactive) and 70.1% (inactive),73.1% (inactive) and 75.1% (inactive),88% (inactive) and 99.6% (inactive)
NC(=O)C1CC2C=CC1C2 (stereo not given),92.1% (inactive) and 106% (inactive),97.7% (inactive) and 98.9% (inactive),104% (inactive) and 107% (inactive),91.2% (inactive) and 98.4% (inactive),103% (inactive) and 110% (inactive),101% (inactive) and 94.5% (inactive),106% (inactive) and 94.2% (inactive),96.2% (inactive) and 100% (inactive),98% (inactive) and 116% (inactive),96.8% (inactive) and 120% (inactive)
O=C1c2ccccc2C(=O)c2c(NCCNCCO)ccc(NCCNCCO)c21,-70.8% (active) and 25.8% (inactive) and 29.5% (inactive),-56.8% (active) and -20.6% (active) and -27.1% (active),7.84% (active) and 19.3% (inactive) and -5.07% (active),-20.4% (active) and 3.59% (active) and 9.04% (active),1.72% (active) and 5.39% (active) and 5.06% (active),-7.34% (active) and -5.98% (active),-86.2% (active) and -57.7% (active) and -56.1% (active),14.3% (inactive) and 1.64% (active),0.75% (active) and 23.8% (inactive) and 25.2% (inactive),-51.3% (active) and 20.9% (inactive) and 30.2% (inactive)
Cc1nn(-c2ccc(Cl)cc2)c2ncnc(N/N=C/c3ccccc3O)c12,37% (inactive) and 18.5% (inactive),52.8% (inactive) and 27.9% (inactive),33.3% (inactive) and 7.57% (active),7.93% (active) and 9.97% (active),5.04% (active) and 1.12% (active),44.1% (inactive) and 26.6% (inactive),23.3% (inactive),9.46% (active) and 12.8% (inactive),8.99% (active) and 6.59% (active),18.7% (inactive) and 4.16% (active)
COC(=O)/C=C/c1cc(O)c2c(c1)C(C(=O)OC)C(c1ccc(O)c(O)c1)O2 (stereo not given),30.8% (inactive) and 27.3% (inactive),57.1% (inactive) and 39.7% (inactive),72.7% (inactive) and 55.8% (inactive),45.8% (inactive) and 37.5% (inactive),28% (inactive) and 17.7% (inactive),16.5% (inactive) and -0.331% (active),1.09% (active) and 0.933% (active),31.5% (inactive) and 20.3% (inactive),17% (inactive) and 15% (inactive),58.5% (inactive) and 41% (inactive)
